# Whole data set: some 33,000 sequences, median “E-score (-0.5 to 0.5)” near -0.016, cut for the highest 2% near 0.3. This excerpt belongs to a sample that is enriched for the highest values.
# Biological target: T1, Yer184c (UniProt P39961)
# T1 sequence: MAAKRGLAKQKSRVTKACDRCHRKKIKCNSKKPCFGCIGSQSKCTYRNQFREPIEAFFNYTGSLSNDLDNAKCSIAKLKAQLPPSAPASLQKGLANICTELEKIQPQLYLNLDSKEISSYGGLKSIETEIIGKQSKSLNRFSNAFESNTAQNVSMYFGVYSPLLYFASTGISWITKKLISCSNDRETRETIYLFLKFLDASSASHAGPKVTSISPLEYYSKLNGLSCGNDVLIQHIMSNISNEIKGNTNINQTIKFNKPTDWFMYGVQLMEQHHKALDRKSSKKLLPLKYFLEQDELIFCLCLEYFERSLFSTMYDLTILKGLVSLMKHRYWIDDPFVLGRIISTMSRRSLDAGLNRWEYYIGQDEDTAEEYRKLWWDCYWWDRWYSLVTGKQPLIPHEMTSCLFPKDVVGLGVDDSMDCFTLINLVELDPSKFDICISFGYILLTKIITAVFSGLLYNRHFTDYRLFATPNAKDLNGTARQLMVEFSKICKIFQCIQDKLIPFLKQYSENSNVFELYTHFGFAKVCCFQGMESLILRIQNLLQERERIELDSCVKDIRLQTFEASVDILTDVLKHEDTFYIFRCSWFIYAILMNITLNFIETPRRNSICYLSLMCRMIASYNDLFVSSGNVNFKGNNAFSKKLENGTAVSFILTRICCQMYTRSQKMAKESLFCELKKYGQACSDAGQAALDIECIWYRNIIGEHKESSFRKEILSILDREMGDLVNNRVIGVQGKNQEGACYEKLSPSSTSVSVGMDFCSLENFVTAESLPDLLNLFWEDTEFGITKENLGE
# Assay: PBM E-score (8-mer binding enrichment) (E-score (-0.5 to 0.5)); higher = stronger / more preferred TF binding
# Settings: protein concentration: 100 nM; construct: GST-full length
# Experimental: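 Universal 'all 10-mer' protein binding microarrays (Agilent AMADID 015681) probed with GST-tagged S. cerevisiae TFs (full-length or DBD) made by in vitro transcription/translation (PURExpress), about 100-200 nM. Bound TF was detected with fluorescent anti-GST. Each ungapped 8-mer (which stands for itself and its reverse complement) is scored by the PBM enrichment score (E-score), a modified Wilcoxon-Mann-Whitney statistic from -0.5 to +0.5, computed with the Universal PBM Analysis Suite. Scale: above 0.35 generally sequence-specific binding.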
row,Sequence,PBM E-score
1,AAGAGGAG,-0.115
2,CATGTGAA,-0.0476
3,ATTTGCCG,0.306
4,GTACCGGA,0.285
5,CACCGAGA,-0.212
6,CACTAGGC,-0.175
7,CGCAGTGC,-0.204
8,ACCGAACA,0.259
9,ACGTTGCC,-0.14
10,AACCGAAA,0.345
11,ATCCGACA,0.162
12,AGGTCGGG,-0.168
13,CCGCGGGA,0.324
14,GCTGCCGA,0.292
15,TGTCCGAA,0.334
16,CTAATATA,0.118
17,CACCAACA,-0.23
18,GCCCGCAC,-0.0678
19,CTCGCTTC,-0.0232
20,AGCTTGGA,-0.226
21,CAAGCCGA,0.324
22,CAACGTGC,-0.133
23,CCCACCTA,-0.241
24,ATGGCCCG,-0.0155
25,ACTCGATA,0.0187

row,Sequence,PBM E-score
1,CTCCGGAG,0.416
2,ATTCCGCA,0.139
3,CCAATTGG,0.041
4,ACTCTGTC,-0.139
5,CAAGTGCC,-0.126
6,GGTAAGCA,-0.146
7,AGAATGCT,-0.168
8,CCCCTGAC,-0.0911
9,TACCGGGA,0.207
10,GTCCGTTA,0.207
11,ATCTAGCC,0.00276
12,AACATCCG,0.381
13,CATTCGGA,0.338
14,ATGTGCCG,0.18
15,ATCCGGAC,0.322
16,CCGGCGGC,0.291
17,TAGACCTA,-0.0542
18,TCGAGAAA,0.0245
19,CCGGCTTC,0.307
20,CATGAGAC,-0.0666
21,GAATGCTC,-0.157
22,GGCCGACA,0.0888
23,ATGCCAAA,-0.0656
24,TCTCCCAA,0.0611
25,GGCCGGAA,0.338

row,Sequence,PBM E-score
1,TCTATAGA,-0.137
2,ATATTTCC,0.177
3,TGACTGAA,-0.14
4,CACGTTCC,-0.176
5,CCGGAAAC,0.396
6,AGAGCCAT,-0.101
7,GATTTGTA,0.103
8,GCGCCGGA,0.355
9,CCAATCGC,-0.072
10,ATCGCCGG,0.39
11,AAAGTGCA,-0.0658
12,GGGCGGTA,-0.0752
13,CGCCATGA,-0.155
14,CGAGACGA,-0.0371
15,GTTGGACA,-0.0236
16,ACTCGCCG,0.131
17,CGCCCGGA,0.264
18,AGGTATTG,-0.0873
19,CCGCGGAA,0.416
20,CCGTCTCG,0.159
21,CAACCGGC,0.323
22,AGACCGAA,0.305
23,TGTCGGAA,0.163
24,CCGGATTA,0.352
25,GGCCTGGA,-0.213

row,Sequence,PBM E-score
1,AACTTACG,0.0113
2,GCTTCGTA,-0.148
3,AGGTAGAA,-0.0769
4,AATGGTTA,-0.0173
5,ATCAAGCG,0.0135
6,CCGGGCCA,0.14
7,TCCGTAAA,0.303
8,CAAAAGGG,-0.101
9,AGTTCGAG,-0.00888
10,TCCGGGAA,0.37
11,AAACCGGT,0.216
12,ATCCGAGA,0.252
13,AACAAACT,0.277
14,TGGATCAA,-0.0363
15,GTTTTACA,-0.015
16,GCGCCGCA,0.166
17,ATCGGCAA,0.246
18,CCATAGAC,-0.204
19,GATTCGGC,0.364
20,GCAGGAAC,-0.0354
21,GGGCATGA,-0.275
22,GTATATAC,-0.0816
23,GGTCTTAA,-0.104
24,ATTCGGAG,0.205
25,TACCGAAA,0.204

row,Sequence,PBM E-score
1,AAGGCTAT,-0.0663
2,TATATACA,0.164
3,CCCGGCCC,0.161
4,ATACGACC,-0.182
5,CAATTCCC,0.178
6,ATTCGGCC,0.292
7,CTCGGCAA,0.319
8,AAGAATTA,0.134
9,CCGATTCG,0.358
10,TAACAATA,0.158
11,AATATATA,0.267
12,ACATCCGT,0.167
13,CCACAAGA,0.0207
14,TGGCCGAA,0.295
15,AACAACGA,0.112
16,CCGAAAAA,0.371
17,ATAGCCGC,0.0602
18,ATTGTTGA,0.141
19,GGCCGGCC,0.384
20,GCCGTAGA,0.322
21,AGTATCCC,-0.0953
22,CCGTGCCA,-0.127
23,CAAGTAGC,-0.216
24,AAATCGGA,0.308
25,CAAGGAAA,-0.0602

row,Sequence,PBM E-score
1,ACCCGGAA,0.346
2,ACCGGCCT,0.0901
3,CCCGGCGA,0.236
4,CGGAACTA,0.414
5,CTTCGGGA,0.171
6,ACGGCACC,-0.0473
7,CGAACCCA,-0.0147
8,CTACCGGC,0.0792
9,GCGGCGGA,0.193
10,AACTCCGC,-0.0142
11,CCGCGCGA,0.183
12,GTCCGGGA,0.342
13,ATAATTAC,0.265
14,AGAACAAA,0.349
15,AACAAGAC,0.105
16,AAACGCCA,0.089
17,GAAAACCA,-0.0101
18,ATCCCGGG,0.36
19,GGACCCAA,-0.081
20,CCCGAAAC,0.0699
21,ATACGAAT,0.0699
22,CCGGAGTC,0.235
23,ACTTCCGA,0.285
24,AGCCGGAG,0.402
25,AACCGGCG,0.306

row,Sequence,PBM E-score
1,ATTTATCA,0.258
2,CGATACCA,-0.0309
3,CGGTTGAA,0.304
4,AATAATAC,0.232
5,AAGGCGTG,-0.149
6,ATTTCTTG,0.216
7,TCGTGTCA,-0.0881
8,CCCGAACA,0.0635
9,ATATTCCC,0.176
10,CATGCGCC,-0.092
11,CCCCATCG,-0.0742
12,ATGCTGGG,-0.0916
13,ATCGGCAG,0.247
14,ACGGGCTG,-0.045
15,GCCAACCA,-0.155
16,ATTCGGCA,0.318
17,TCGCGTCA,-0.0846
18,CAACCGAC,0.238
19,CCCACGAA,-0.0234
20,GTCGCGAC,0.315
21,CACGGAAC,0.349
22,AAACTCCT,-0.18

# From the supplement of paper PMC3334620
